Measured values as given in PubChem BioAssay (NCATS).
Activity calls are given as the source filed them. No rule for the calls is given here.

test system: HIV-1 nucleocapsid protein NCp7 (binding to TG oligonucleotide); assay: HIV Nucleocapsid (AID 346); conditions: HIV-1 NC / fluorescein-TGTGTGTG probe, fluorescence polarization;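 also: potency is for inhibitors that block NC binding and lower polarization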
Procedure, shortened: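 HIV-1 NC (100 nM) binding to fluorescein-labelled ssDNA TG4xF (10 nM) in Hepes pH 7.5, 250mM NaCl, 1uM ZnCl2, TCEP and 2-mercaptoethanol; compounds pin-transferred, 1 hr room temperature, fluorescence polarization read on CCD imager.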
Potency is read from the fitted curve at half-maximal effect.

Row | SMILES | Potency
1 | O=c1cnc2cnc(OCc3ccccc3)nc2n1Cc1ccc(F)cc1 | > 20 µM (inactive)
2 | CN(C)Cc1ccccc1-c1nccc(N(C)C)n1 | > 20 µM (inactive)
3 | CN(C)c1ncc2nc(-c3ccc(F)cc3)c(=O)n(Cc3ccc(F)cc3)c2n1 | > 20 µM (inactive)
4 | CC(=O)NCCNc1ccnc(-c2ccccc2C(F)(F)F)n1 | > 20 µM (inactive)
5 | Cc1cccc(CNc2ncncc2-c2ccccc2C)c1 | > 20 µM (inactive)
6 | COc1cccc(Cn2c(=O)c(-c3ccc(F)cc3)nc3cnc(N(C)C)nc32)c1 | > 20 µM (inactive)
7 | COCCn1c(=O)c(CCc2ccccc2)nc2cnc(OC)nc21 | > 20 µM (inactive)
8 | CCNc1ncc2nc(CCc3ccccc3)c(=O)n(C[C@H]3CCCO3)c2n1 | > 20 µM (inactive)
9 | COc1ccc(-c2nc3cnc(N4CCNCC4)nc3n(C)c2=O)cc1 | > 20 µM (inactive)
10 | O=c1c(-c2ccc(Cl)cc2)nc2cnc(N3CCOCC3)nc2n1-c1ccccc1 | > 20 µM (inactive)
11 | CN(C)c1ncc2nc(-c3ccccc3)c(=O)n(-c3ccccc3)c2n1 | > 20 µM (inactive)
12 | O=C(c1ccncc1)N1CCC[C@@]2(CCN(c3ccccn3)C2)C1 | > 20 µM (inactive)
13 | COCCn1c(=O)c(-c2cn(C)c3ccccc23)nc2cncnc21 | 11.9 µM (inactive)
14 | COc1cccc(Nc2ncc3ncc(=O)n(Cc4cccs4)c3n2)c1 | > 20 µM (inactive)
15 | COc1ccc(CNc2ncncc2-c2ccc(C(=O)N(C)C)cc2)c(OC)c1 | > 20 µM (inactive)
